{"source": "the supplement of paper PMC8975748", "note": "Where a name gives a salt, the structure may show the parent alone."}
{"test_system": "Saccharomyces cerevisiae BY4741 SeMeCo community", "experiment": "z-score of subpopulation abundance vs DMSO median, subpopulation auxotrophic for LUM; higher = larger share of this subpopulation than in DMSO controls", "settings": "10 µM; 24 h; SM minimal medium; subpopulation (auxotrophy): LUM", "procedure": "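Fluorescent four-plasmid SeMeCo (self-establishing metabolically cooperating S. cerevisiae BY4741 community; plasmids pH-mRuby2, pL-mWasabi, pU-eCFP, pM-TagRFP657) was grown 24 h in minimal SM medium with each Selleck FDA-approved drug at 10 µM in 384-well plates. Cells were fixed and imaged by high-content confocal microscopy. For each auxotrophic subpopulation (and the prototroph), a z-score gives the deviation from the DMSO vehicle-control population median.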"}
{"smiles": "NC(=O)c1cn(Cc2c(F)cccc2F)nn1", "note": "[Rufinamide]", "z-score of subpopulation abundance": 0.43}
{"smiles": "N=C(N)NC(=O)c1nc(Cl)c(N)nc1N", "note": "[Amiloride HCl]", "z-score of subpopulation abundance": 0.19}
{"smiles": "COc1ccc(Cl)cc1C(=O)NCCc1ccc(S(=O)(=O)NC(=O)NC2CCCCC2)cc1", "note": "[Glyburide (Glibenclamide)]", "z-score of subpopulation abundance": 1.11}
{"smiles": "Cc1nc(NC(=O)N2CCC[C@H]2C(N)=O)sc1-c1ccnc(C(C)(C)C(F)(F)F)c1", "note": "[Alpelisib (BYL719)]", "z-score of subpopulation abundance": -0.87}
{"smiles": "O=C(O)c1cccnc1Nc1cccc(C(F)(F)F)c1", "note": "[Niflumic acid]", "z-score of subpopulation abundance": 0.4}
{"smiles": "C[n+]1ccccc1C=NO", "note": "[Pralidoxime Iodide]", "z-score of subpopulation abundance": 0.18}
{"smiles": "CC(=O)O[C@H]1C[C@@]2(C)[C@@H](C[C@@H](O)[C@H]3[C@@]4(C)CC[C@@H](O)[C@@H](C)[C@@H]4CC[C@@]32C)/C1=C(\\CCC=C(C)C)C(=O)O", "note": "[Fusidate Sodium]", "z-score of subpopulation abundance": -0.25}
{"smiles": "Cc1c(Cl)cccc1Nc1ccccc1C(=O)O", "note": "[Tolfenamic Acid]", "z-score of subpopulation abundance": -1.95}
{"smiles": "CC1(C)[C@H](C(=O)O)N2C(=O)C[C@H]2S1(=O)=O", "note": "[Sulbactam]", "z-score of subpopulation abundance": -0.1}
{"smiles": "CC(C(=O)O)c1ccc(C(=O)c2cccs2)cc1", "note": "(stereo not given) [Suprofen]", "z-score of subpopulation abundance": -0.07}
{"smiles": "Nc1nc(N)c2nc(-c3ccccc3)c(N)nc2n1", "note": "[Triamterene]", "z-score of subpopulation abundance": -4.47}
{"smiles": "NC(=N\\CCCCCC/N=C(N)/N=C(\\N)Nc1ccc(Cl)cc1)/N=C(\\N)Nc1ccc(Cl)cc1", "note": "[Chlorhexidine diacetate]", "z-score of subpopulation abundance": 1.19}
{"smiles": "COC(=O)C1=C(C)NC(C)=C(C(=O)OC)C1c1ccccc1[N+](=O)[O-]", "note": "[Nifedipine]", "z-score of subpopulation abundance": 0.34}
{"smiles": "O=C(CCCN1CCN(c2ccccn2)CC1)c1ccc(F)cc1", "note": "[Azaperone]", "z-score of subpopulation abundance": 0.38}
{"smiles": "CS(=O)(=O)c1ccc([C@@H](O)[C@@H](CF)NC(=O)C(Cl)Cl)cc1", "note": "[Florfenicol]", "z-score of subpopulation abundance": -0.3}
{"smiles": "C#C[C@]1(O)CC[C@H]2[C@@H]3CCC4=CCCC[C@@H]4[C@H]3C(=C)C[C@@]21CC", "note": "[Desogestrel]", "z-score of subpopulation abundance": -0.72}
{"smiles": "COC(=O)C1=C(C)NC(C)=C(C(=O)OCC(C)C)C1c1ccccc1[N+](=O)[O-]", "note": "(stereo not given) [Nisoldipine]", "z-score of subpopulation abundance": 0.88}
{"smiles": "CC[N+](CC)(CC)CC", "note": "[Tetraethylammonium bromide]", "z-score of subpopulation abundance": 0.28}
{"smiles": "CCCN[C@H]1CCc2nc(N)sc2C1", "note": "[Pramipexole 2HCl Monohydrate]", "z-score of subpopulation abundance": -0.47}
{"smiles": "Nc1ccc(S(=O)(=O)Nc2ccnn2-c2ccccc2)cc1", "note": "[Sulfaphenazole]", "z-score of subpopulation abundance": -0.28}
{"smiles": "Oc1c(Br)cc(Br)c2cccnc12", "note": "[Broxyquinoline]", "z-score of subpopulation abundance": 12.8}
{"smiles": "Cc1nccn1CC1CCc2c(c3ccccc3n2C)C1=O", "note": "(stereo not given) [Ondansetron Hydrochloride Dihydrate]", "z-score of subpopulation abundance": -0.16}
{"smiles": "CCN(CC)C(=O)C1(c2ccccc2)CC1CN", "note": "(stereo not given) [Milnacipran HCl]", "z-score of subpopulation abundance": 0.17}
{"smiles": "CCCCC(F)(F)[C@@]1(O)CC[C@H]2[C@@H](CC(=O)[C@@H]2CCCCCCC(=O)O)O1", "note": "[Lubiprostone]", "z-score of subpopulation abundance": -0.67}
{"smiles": "Cc1cc(NS(=O)(=O)c2ccc(N)cc2)no1", "note": "[Sulfamethoxazole sodium]", "z-score of subpopulation abundance": -0.34}
{"smiles": "c1cnc2cc3c(cc2n1)[C@@H]1CNC[C@H]3C1", "note": "[Varenicline Tartrate]", "z-score of subpopulation abundance": -0.39}
{"smiles": "NC(=O)c1cnccn1", "note": "[Pyrazinamide]", "z-score of subpopulation abundance": -0.08}
{"smiles": "CC(C)[C@H]1CC[C@H](C(=O)N[C@H](Cc2ccccc2)C(=O)O)CC1", "note": "[Nateglinide]", "z-score of subpopulation abundance": 1.15}
{"smiles": "CCn1cc(C(=O)O)c(=O)c2cc(F)c(N3CCNC(C)C3)c(F)c21", "note": "(stereo not given) [Lomefloxacin HCl]", "z-score of subpopulation abundance": 1.32}
{"smiles": "Cc1nc2n(c(=O)c1CCN1CCC(c3noc4cc(F)ccc34)CC1)CCCC2O", "note": "(stereo not given) [Paliperidone]", "z-score of subpopulation abundance": -1.04}
{"smiles": "COc1ccc(C(Cl)=C(c2ccc(OC)cc2)c2ccc(OC)cc2)cc1", "note": "[Chlorotrianisene]", "z-score of subpopulation abundance": 0.76}
{"smiles": "CO/N=C(\\C(=O)N[C@@H]1C(=O)N2C(C(=O)O)=C(CSc3nc(=O)c(O)nn3C)CS[C@H]12)c1csc(N)n1", "note": "[Ceftriaxone Sodium Trihydrate]", "z-score of subpopulation abundance": -0.43}
{"smiles": "CCN(CC)C(=O)N1CCN(C)CC1", "note": "[Diethylcarbamazine citrate]", "z-score of subpopulation abundance": -0.5}
{"smiles": "Oc1ccc(Cl)c2cccnc12", "note": "[Cloxiquine]", "z-score of subpopulation abundance": 22.1}
{"smiles": "Cc1onc(-c2c(F)cccc2Cl)c1C(=O)N[C@@H]1C(=O)N2[C@@H]1SC(C)(C)[C@@H]2C(=O)O", "note": "[Flucloxacillin sodium]", "z-score of subpopulation abundance": -0.02}
{"smiles": "C#C[C@]1(O)CC[C@H]2[C@@H]3CCC4=CCCC[C@@H]4[C@H]3CC[C@@]21C", "note": "[Lynestrenol]", "z-score of subpopulation abundance": -0.41}
{"smiles": "O=c1[nH]c(=O)n([C@H]2C[C@H](O)[C@@H](CO)O2)cc1I", "note": "[Idoxuridine]", "z-score of subpopulation abundance": -0.31}
{"smiles": "Cc1ccc(Nc2c(F)cccc2Cl)c(CC(=O)O)c1", "note": "[Lumiracoxib]", "z-score of subpopulation abundance": -0.56}
{"smiles": "COc1nc2ccc(Br)cc2cc1[C@@H](c1ccccc1)[C@@](O)(CCN(C)C)c1cccc2ccccc12", "note": "[Bedaquiline fumarate]", "z-score of subpopulation abundance": 3.68}
{"smiles": "NC(CO)(CO)CO", "note": "[Trometamol]", "z-score of subpopulation abundance": 0.42}
